# Results as given in the supplement of paper PMC6555819.
# Key:
# Assay in all cases: PBM binding z-score (relative to random genomic background probes); higher = stronger binding; sequences stand for … in GC…GCGATTGACAGCGTAGAATGAAGG
# [1] = system: RARb homodimer (NR concentration 270 nM)
# Summary of the method: (§1)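 Regression normalization was applied to scanned fluorescence from custom Agilent 4×180K protein-binding microarrays. Before scanning, arrays were incubated 1 h with ligand-free nuclear receptor dimers, and binding was detected with antibodies against each partner (one per run). Binding z-scores use the random background probes as reference.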
# [2] = system: RARg:RXRa (NR concentration 270 nM, RXRa partner concentration 90 nM)
# Summary of the method: as §1
# [3] = system: RARg homodimer (NR concentration 270 nM)
# Summary of the method: as §1
# [4] = system: RXRa DBDmut IVT, anti-RXR (DBD mutation: RXRa K156A/R161A, NR concentration 90 nM)
# Summary of the method: as §1
# [5] = system: RXRa homodimer (NR concentration 180 nM)
# Summary of the method: as §1
# [6] = system: THRa:RXRa (NR concentration 90 nM, RXRa partner concentration 90 nM)
# Summary of the method: as §1
# [7] = system: THRa homodimer (NR concentration 90 nM)
# Summary of the method: as §1
# [8] = system: VDR homodimer (NR concentration 270 nM)
# Summary of the method: as §1
Sequence,PBM binding z-score [1],PBM binding z-score [2],PBM binding z-score [3],PBM binding z-score [4],PBM binding z-score [5],PBM binding z-score [6],PBM binding z-score [7],PBM binding z-score [8]
CCTTACGGGTCACTAACAGGTTATAGCATTTGGA,3.17,5.31,4.12,2.03,4.25,2.98,0.367,1.29
CTACCAAGGTGCACAAGGTCGTTGATTACTATTC,1.71,1.29,0.782,1.8,1.42,2.14,1.21,2.73
CCTAGCAGGCCAGGCTCACTCAAGCATTTCGCTT,-0.944,-0.644,-0.705,0.0454,-0.649,-0.789,-0.705,-0.911
TCTCGGAGGACATGAAAGGTCAGAGCTCGACATC,4.53,4.22,4.21,1.18,3.67,3.34,0.586,0.768
CGAACGAGGGCAGGAGTTGATAGCAAATGCCGAT,0.754,0.906,1.13,0.67,0.365,0.403,-0.595,0.281
AGAACGAGGGCAAGGAGTTGATAGCACGGGTGGC,0.992,1.21,1.49,1.12,0.867,0.885,-0.277,1.93
GCTTCTAGGTCAACTGATGGTCAGCTAAAGCTCG,3.97,5.38,5.89,1.54,3.56,3.5,1.79,0.255
